# An excerpt weighted towards active compounds, which were near 19% of everything screened.
# IL-1B inflam inh: inflammasome signaling inhibition, IL-1 beta readout; THP-1 LPS/ATP IL-1B secretion, AlphaLISA, 16 h; hits give low values; activity change, % at 57.5 µM; 360,000 compounds, 4.7% hits; AID 743279; in the data active = activity change below about -50%; inconclusive = mostly about -30% to -49%
#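 Secreted IL-1B measured by AlphaLISA bead assay after 16 h compound exposure of THP-1 cells; compounds (final up to 57.5 uM) added 1 h before LPS (250 ng/mL) and ATP (1.25 mM) stimulation; lower signal means less secretion.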
# DT40 TDP1 no CPT: qHTS for Inhibitors of human tyrosyl-DNA phosphodiesterase 1 (TDP1): qHTS in cells in absence of CPT; DT40 Tdp1-/- hTDP1 cells, no CPT, ATP luminescence, 48 h; Potency, µM (highest dose often 46.2 µM), for the others: at the top dose activity change, negative = growth inhibition, most hits filed as inhibitors; 420,000 compounds, 15% hits; note: potency is the fitted concentration of half-maximal effect; nearly all actives have a fitted effect of over 55% in size
#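 Chicken DT40 Tdp1-/- cells stably complemented with human TDP1 were seeded at 400 cells/well with DMSO in place of 20 nM camptothecin. After compound pinning, cells grew at least 48 hr at 37 °C; viability read by CellTiter-Glo luminescence.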
# TDP1 cell CPT: DT40-hTDP1 cell growth loss with CPT; chicken DT40 Tdp1-/-;hTDP1 cells + 20 nM CPT, ATP luminescence, 48 h; Potency, µM (top dose mostly 46.2 µM), for inactives: top-dose activity change, negative = growth inhibition, most hits filed as inhibitors; 420,000 compounds, 12% hits; note: potency is the fitted concentration of half-maximal effect; nearly all actives have a fitted effect of over 55% in size
#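 Chicken DT40 Tdp1-/- cells complemented with human TDP1, 400 cells/well, exposed to compounds plus 20 nM camptothecin for at least 48 h at 37 C; viability read as ATP content by CellTiter-Glo luminescence.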
# HT1080 IDH1KD tx: toxicity to HT-1080 IDH1 knockdown cells (counter line); HT-1080 IDH1 knockdown viability, ATP luminescence, 48 h; Potency, µM (doses to about 46.1 µM), for the others: top-dose activity, negative = toxicity, usual class: cytotoxic; 360,000 compounds, 2% hits;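 note: potency is the fitted concentration of half-maximal effect; 0% = DMSO wells and -100% = cell-free medium wells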
#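 Cytotoxicity counter-line: IDH1KD HT-1080, 48 h, CellTiter-Glo. Curves classed by r2, magnitude and activity.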
# HT1080NT lethal: kills 2HG-producing HT-1080-NT fibrosarcoma cells; HT-1080-NT fibrosarcoma viability, CellTiter-Glo ATP luminescence, 48 h; Potency, µM (series often up to 46.1 µM), without a hit: at the top dose activity, negative = less viability, actives largely listed as cytotoxic; 360,000 compounds, 1.6% hits; AID 686970;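 note: NT is the 2HG producing partner of a matched IDH1 knockdown line; potency is the fitted concentration of half-maximal effect; 0% = DMSO-treated cells and -100% = media-only wells without cells; nearly all actives have a fitted effect of over 55% in size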
#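 Read-out is CellTiter-Glo luminescence after 10 minutes at room temperature, following 48 hours' compound treatment of HT-1080-NT cells (750 cells/well, RPMI, 5% FBS, 37 degrees C).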
# Starred values were filed as active, the others as inactive; ? = inconclusive; · = no result shown; [ ] = remark or other dose. Unless noted, calls come from the whole dose curve; as a rule, active = well fitted curve in the direction sought with a large enough effect; inconclusive = small, poorly fitted or top-dose-only effect, or another doubt; inactive = no such curve, though single readings can be large; an effect the other way counts as inactive or inconclusive. Unless noted, % is set by controls: 0 for no effect and ±100 for the full control effect.
SMILES,IL-1B inflam inh,DT40 TDP1 no CPT,TDP1 cell CPT,HT1080 IDH1KD tx,HT1080NT lethal
COc1cccc(/C=N/n2c(-c3ccco3)nc3ccccc3c2=O)c1,2,18µM*,?,-1%,-9%
Cc1cc(C)n(-c2ccc(C(=O)N3CC(C)OC(C)C3)cc2)n1 (stereo unspecified),-3,4%,7%,0%,1%
Cc1cc[n+](C)c2ccccc12,·,-21%,4%,·,·
O=c1[nH]c(Nc2ccccc2)cc2cc(Br)ccc12,36,18µM*,?,-23%,-12%
CN(CC(=O)Nc1ccccc1Cl)C(=O)COC(=O)c1ccc(S(=O)(=O)C(F)F)cc1,12,-19%,-8%,13%,8%
COc1ccc(OCC(=O)Nc2ccc(-c3nc4cc(C)cc(C)c4o3)cc2)cc1,·,-22%,-22%,·,·
CCc1ccc(NC(=O)Nc2cnccn2)cc1,0,0%,?,-5%,-1%
Cc1ccc(OCc2cc(C(=O)N(CCO)Cc3cccs3)no2)cc1C,-62*,?,?,0%,-2%
O=C(NCCOc1ccccc1)c1ccccc1Cl,-22,2%,7%,13%,6%
S=C(Nc1ccccc1Cl)N1CCCC(c2ccccc2)=N1,·,29µM*,?,-20%,-17%
COc1ccc(C[C@H]2c3cc(O)c(OC)cc3CC[N+]2(C)[O-])cc1O (stereo partly specified),-17,21µM*,?,13%,8%
CCCCN1CC(COCc2ccccc2)Oc2cccc(Oc3ccc(F)cc3)c2S1(=O)=O (stereo unspecified),28,?,?,4%,0%
CCOC(=O)c1c(NC(=O)CCCOc2ccc(Cl)cc2)sc2c1CCC2,·,-12%,-11%,·,·
CCOc1ccccc1/C=C(/NC(=O)c1ccccc1)C(=O)NC(C)c1ccccc1 (stereo unspecified),-24,?,23µM*,2%,-1%
CCOc1ccc(C(C)=O)cc1COC(=O)c1ccccc1C(=O)N(C)Cc1ccccc1,?,7.3µM*,18µM*,2%,-6%
CC(=O)c1ccc2c3c(cc(C)c2c1)CCCC3,12,-17%,22%,7%,?
O=C(NCC(=O)N1CCN(Cc2c(F)cccc2Cl)CC1)c1cccs1,-14,?,-18%,-7%,3%
C[C@H]1CN([C@@H](C)CO)S(=O)(=O)c2ccc(Br)cc2O[C@H]1CN(C)Cc1ccccc1,-9,?,?,7%,18%
N#Cc1ccccc1OCC(=O)NC1CCCCCC1,-20,?,?,-2%,-4%
COc1ccc(CNCc2ccccc2)cc1COc1ccc(NC(C)=O)cc1,·,10µM*,8.9µM*,2%,-3%
COc1ccc(/C=C/C(=O)Nc2cccc(S(=O)(=O)NC3=NCCCCC3)c2)c(OC)c1,-18,12µM*,16µM*,5%,9%[9.24 µM]
Cc1ccc(N2CCN(C(=O)c3ccc(Nc4nc5ccccc5n5nnnc45)cc3)CC2)c(C)c1,·,-13%,-6%,·,·
O=C(N/N=C/c1c[nH]c2ccccc12)c1cc(-c2ccc3ccccc3c2)n[nH]1,-99*,?,3.7µM*,5.8µM*,7.3µM*
O=C1c2ccccc2C(c2nnnn2-c2ccc3c(c2)OCCO3)N1Cc1ccccc1 (stereo unspecified),41,?,?,13%,1%
CCOc1ncccc1C(=O)OCc1csc(CC(=O)Nc2ccccc2C)n1,-25,-9%,?,-27%,0%
SMILES,IL-1B inflam inh,DT40 TDP1 no CPT,TDP1 cell CPT,HT1080 IDH1KD tx,HT1080NT lethal
CCC1=Nc2cc(C(=O)NC3CCCC3)ccc2Sc2ccc(Cl)cc21,·,0.92µM*,0.92µM*,·,·
COc1ccc(OC(F)(F)F)cc1CC1(C)C(=O)Nc2cccc(Cl)c21 (stereo unspecified),0,15µM*,?,0%,?
COC(=O)c1cc(N=Nc2sc(N)nc2C)cc(C(=O)OC)c1,-19,13µM*,?,?,-21%
Cc1cccc(CCNC(=O)c2sc3nc4n(c(=O)c3c2C)CCCC4)c1,·,?,18µM*,·,·
O=C(Nc1cccc(-c2cscn2)c1)C1CCN(Cc2ccc(CO)o2)CC1,0,?,-10%,1%,2%
CCCCOC(=O)c1ccc(NC(=O)Nc2ccc(OC)c(OC)c2)cc1,-13,?,?,?,-5%
Cc1ccc(C(=O)NC2(C(F)(F)F)N=C(c3ccccc3)N(Cc3ccccc3)C2=O)cc1 (stereo unspecified),·,26µM*,?,·,·
CC(=O)Nc1ccc(NS(=O)(=O)c2c(C(=O)N3CCCCCC3)c(C)n(C)c2C)cc1,·,1%,6%,·,·
CCCNC(=O)C(Cc1ccc(C(F)(F)P(=O)(OCC)OCC)cc1)NC(=O)c1ccc(C#N)cc1 (stereo unspecified),-10,-29%,?,-1%,-1%
Cc1c(C(=O)Oc2cccc3cccnc23)oc2ccccc12,?,?,?,23µM*,23µM*
O=C(NC1CC1)c1cccc(NC(=O)C2CCN(S(=O)(=O)c3cccc(C(F)(F)F)c3)CC2)c1,-2,?,?,0%,-9%
CCCn1nnc(NC(=S)NC(=O)CC)n1,-1,18µM*,23µM*,3%,2%
Cc1ccc(C)c(S(=O)(=O)NC(CCC(N)=O)C(=O)O)c1 (stereo unspecified),19,-8%,0%,8%,15%
Cc1ccc(C)c(NC(=O)C(c2ccccc2)N2Cc3ccccc3C2=O)c1 (stereo unspecified),·,-26%,?,·,·
CCOC(=O)c1c(-c2ccc(C)o2)csc1NC(=O)CN1CCCCC1,?,21µM*,?,?,?
CCC(C)/C(C)=N/NC(=O)c1ccc(CSc2nc3ccccc3s2)cc1 (stereo unspecified),75,23µM*,15µM*,-13%,-15%
COc1ccc(C2CC(=O)c3c(O)cc(O)cc3O2)c(CC=C(C)C)c1OC (stereo unspecified),10,?,23µM*,-2%,0%

# High-throughput results from PubChem BioAssay.
